Compound activity: PubChem BioAssay, National Center for Advancing Translational Sciences (NCATS)
JMJD2A Tudor inh – qHTS Assay for Inhibitors of JMJD2A-Tudor Domain; AlphaScreen JMJD2A-Tudor / H3K4me3 peptide binding; Lysine-specific demethylase 4A (Homo sapiens), O75164; Potency, µM (doses to about 114 µM), for inactives: at the top dose activity change, negative = inhibition, most hits filed as inhibitors; 4.4% of 390,000 active; note: % is set by controls: 0 for no effect and ±100 for the full control effect; nearly all actives have a fitted effect of over 50% in size
BAZ2B inh – qHTS Assay for Inhibitors of BAZ2B | Bromodomain adjacent to zinc finger domain protein 2B (Homo sapiens), Q9UIF8 | AlphaScreen BAZ2B-H3K14Ac peptide displacement | Potency, µM (highest dose often 114 µM), for the others: top-dose activity change, negative = inhibition, most hits filed as inhibitors | 4.4% of 360,000 active | AID 504333, 2011; note: % is set by controls: 0 for no effect and ±100 for the full control effect; nearly all actives have a fitted effect of over 60% in size
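Inhibition is scored as reduced AlphaScreen emission. The BAZ2B/b-H3(5-23)K14Ac complex (50 nM each) in PBS pH 7.4, 0.01% Tween-20 meets compound (up to 110 uM) for 30 min at RT before bead addition.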
PLK1 PBD inh – qHTS for Inhibitors of PLK1-PDB (polo-like kinase 1 - polo-box domain): Primary Screen; Plk1 PBD binding of FITC phosphopeptide, fluorescence polarization; Serine/threonine-protein kinase PLK1 (Homo sapiens), P53350; Potency, µM, without a hit: max response, negative = inhibition, actives largely listed as inhibitors; 2.8% of 360,000 active; note: series mostly up to about 57 µM; % is set by controls: 0 for no effect and ±100 for the full control effect; nearly all actives have a fitted effect of over 65% in size
Sfp PPTase inh – qHTS Assay for Inhibitors of Bacillus subtilis Sfp phosphopantetheinyl transferase (PPTase) | 4'-phosphopantetheinyl transferase ffp (Bacillus subtilis), Q9F4F7 | Biochemical Sfp PPTase activity, qHTS | Potency, µM, for the others: largest response in the series, negative = inhibition, actives largely listed as inhibitors | 3.5% of 310,000 active | AID 1490, 2009;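 note: the enzyme is Sfp with the accession as filed and its product quenches rhodamine fluorescence; 0% = enzyme reaction without inhibitor and -100% = no enzyme wells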
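Sfp 15 nM + cpd, 15 min RT; start w/ rhodamine-CoA 5 uM, BHQ-2-YbbR 12.5 uM (final); 50 mM Hepes pH 7.6, 10 mM MgCl2, 0.01% NP-40, 0.01% BSA; read 525/598 nm at 0 and 30 min.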
HP1b binding inh – HTS for Inhibitors of HP1-beta Chromodomain Interactions with Methylated Histone Tails; 0.56% of 390,000 active; AlphaScreen HP1-beta / biotin-H3K9me3 peptide binding; Chromobox protein homolog 1 (Homo sapiens), P83916; Potency, µM (top dose mostly 114 µM), inactives show top-dose activity change, negative = inhibition, most hits filed as inhibitors; note: nearly all actives have a fitted effect of over 70% in size
Target sequence (P83916 whole entry, looked up): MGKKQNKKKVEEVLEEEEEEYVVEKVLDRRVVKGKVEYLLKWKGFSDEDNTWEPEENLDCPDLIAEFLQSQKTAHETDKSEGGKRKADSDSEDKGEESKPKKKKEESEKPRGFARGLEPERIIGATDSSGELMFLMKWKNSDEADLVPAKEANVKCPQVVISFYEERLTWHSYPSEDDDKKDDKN
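HP1-beta protein (50 nM final) preincubated 30 min at room temperature with biotinylated H3(1-18)K9me3 peptide (50 nM) in PBS pH 7.4, 0.01% Tween-20, then compound added for 30 min. AlphaScreen streptavidin donor/nickel chelate acceptor beads (10 ug/mL final), 30 min dark, luminescence read.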
G9a inh – qHTS Assay for Inhibitors of Histone Lysine Methyltransferase G9a | Histone-lysine N-methyltransferase EHMT2 (Homo sapiens), Q96KQ7 | 8.8% of 350,000 active | Potency, µM (titrated, usually from 102 µM), without a hit: at the top dose activity, negative = inhibition, actives largely listed as inhibitors | AID 504332, 2011 | G9a H3K9 monomethylation, AlphaScreen, 2 h; note: % is set by controls: 0 for no effect and ±100 for the full control effect; nearly all actives have a fitted effect of over 75% in size
Target sequence (Q96KQ7 913-1193 limits assumed): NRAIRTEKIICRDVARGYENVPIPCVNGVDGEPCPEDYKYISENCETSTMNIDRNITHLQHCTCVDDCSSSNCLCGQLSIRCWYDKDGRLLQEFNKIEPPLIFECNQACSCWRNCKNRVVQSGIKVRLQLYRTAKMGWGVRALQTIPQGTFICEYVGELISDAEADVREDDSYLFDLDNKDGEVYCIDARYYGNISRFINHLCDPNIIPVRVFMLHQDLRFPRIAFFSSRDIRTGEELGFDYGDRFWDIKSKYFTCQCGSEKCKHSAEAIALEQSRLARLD
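Readings reflect AlphaScreen signal from monomethyl-H3K9 antibody detection. HMT at 20 nM; substrate b-H3K9 500 nM; cofactor SAM 20 uM; 2 h RT reaction; compounds tested as titrations in qHTS with 15 min preincubation.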
The depositor's hits bear a star; [ ] = another dose, or the depositor's remark. Shown are actives, neighbours in structure and some others; about 12% of the full set was active somewhere. Calls come from the whole dose curve; as a rule, active = well fitted curve in the direction sought with a large enough effect; inconclusive = small, poorly fitted or top-dose-only effect, or another doubt; inactive = no such curve, though single readings can be large; an effect the other way counts as inactive or inconclusive. Potency is the fitted concentration of half-maximal effect.

Screening O=C(Nc1cccc(Cl)c1)c1cccc(N2C(=O)C3CC=CCC3C2=O)c1 (configuration not stated) returned JMJD2A Tudor inh -25.9%, BAZ2B inh inconclusive, PLK1 PBD inh -20.3%, Sfp PPTase inh -7.4%, HP1b binding inh inconclusive and G9a inh 79.4µM*.
`CCc1c2c(nc3ccc(OC)cc13)COC2` gave Sfp PPTase inh 14.6%.
C[C@H]1CC[C@]2(O[C@@H](CCO)C[C@H](O)[C@H]2O)O1 was read as JMJD2A Tudor inh -7.1%, PLK1 PBD inh -3.0% and HP1b binding inh 30.4%.
COC(=O)Cn1cc(/C=C/c2cc[n+](C)cc2)c2ccccc21 was read as JMJD2A Tudor inh inconclusive, BAZ2B inh 44.7µM*, PLK1 PBD inh 38.7%, Sfp PPTase inh 7.0%, HP1b binding inh 11.2% and G9a inh 44.7µM*.
`CO/N=C(/C(=O)N[C@@H]1C(=O)N2C(C(=O)O)=C(CSc3nnnn3C)CS[C@H]12)c1csc(N)n1` gave Sfp PPTase inh -22.1% and G9a inh -40.6%[12.7 µM].
For Cc1ccc2c(CNCc3cccs3)c(C(=O)O)n(Cc3ccc(F)cc3)c2c1 the results were JMJD2A Tudor inh -34.8%, BAZ2B inh inconclusive, HP1b binding inh 6.1% and G9a inh -32.5%[59 µM].
Screening C#CCOCCOCCOCCNc1nc(N2CCN(C(=O)[C@H](CCCCN)n3cc(CC(C)O)nn3)CC2)nc(N2CCN(C(=O)[C@H](CCCCN)n3cc(CC(C)O)nn3)CC2)n1 (some centres not stated) returned JMJD2A Tudor inh -14.9%, BAZ2B inh -34.3%, PLK1 PBD inh -2.4%, HP1b binding inh 38.4% and G9a inh -2.9%[2.33 µM].
Screening COc1ccc(C2=NOC3(CC(=O)N(c4ccc(F)cc4)C3=O)C2)c(OC)c1 (configuration not stated) returned JMJD2A Tudor inh -27.0%, BAZ2B inh -28.9%, PLK1 PBD inh -10.0%, Sfp PPTase inh 10.6%, HP1b binding inh 6.0% and G9a inh 50.1µM*.
COC(=O)CC1C(=O)NCCN1C(=O)CSc1nc2ccccc2s1 (configuration not stated) was read as JMJD2A Tudor inh -35.1%, PLK1 PBD inh 13.4µM*, Sfp PPTase inh 70.8µM*, HP1b binding inh 10.9% and G9a inh 7.08µM*.
For Cc1ccc(Cc2nc3ccccc3nc2SCC(=O)N2CCN(c3ccccc3F)CC2)cc1 the results were JMJD2A Tudor inh 3.9%, BAZ2B inh 3.9%, HP1b binding inh 37.4%[57 µM] and G9a inh 6.4%[59 µM].
`O=C(Nc1nccs1)c1ccccn1` gave JMJD2A Tudor inh 79.4µM*, PLK1 PBD inh 5.8%, Sfp PPTase inh 79.4µM*, HP1b binding inh 41.1% and G9a inh inconclusive.
For COc1ccc2oc(-c3ccco3)cc(=O)c2c1 the results were JMJD2A Tudor inh 2.9%[11.4 µM], BAZ2B inh -18.1%, PLK1 PBD inh -12.2%, Sfp PPTase inh inconclusive, HP1b binding inh 62.8% and G9a inh 44.7µM*.
Screening CN(Cc1ccccc1Br)C(=O)CSc1nnnn1C1CC1 returned JMJD2A Tudor inh 7.8%, BAZ2B inh 5.4%, PLK1 PBD inh 1.5%, HP1b binding inh 44.7% and G9a inh inconclusive.
`c1ccc2c(c1)ncc1cccn12` gave JMJD2A Tudor inh -12.5%, BAZ2B inh 8.0%, PLK1 PBD inh -14.2%, Sfp PPTase inh 2.8%, HP1b binding inh 19.5% and G9a inh 24.3%[59 µM].
CN1C(=O)N(C)C2=NNC=NC2(O)C1=O (configuration not stated) was read as Sfp PPTase inh -25.3%.
Screening COC(=O)c1ccc(Oc2coc3cc(OCc4ccc([N+](=O)[O-])cc4)ccc3c2=O)cc1 returned JMJD2A Tudor inh -25.7%, BAZ2B inh -23.1%, PLK1 PBD inh -8.9%, Sfp PPTase inh -5.5%, HP1b binding inh 9.1% and G9a inh 56.2µM*.
For COC(=O)[C@@]1(Cc2ccc(F)cc2)[C@H]2c3cc(C(=O)N4CCCC4)n(CCc4c[nH]c5ccccc45)c3C[C@H]2CN1C(=O)c1ccccc1 the results were PLK1 PBD inh 6.3% and Sfp PPTase inh 7.2%.
Screening CN1CCN(C(=O)c2ccc3c(=O)n(-c4ccc(F)cc4)c(=S)[nH]c3c2)CC1 returned JMJD2A Tudor inh 10µM*, BAZ2B inh -18.7%, PLK1 PBD inh 5.7%, Sfp PPTase inh -27.1%, HP1b binding inh 43.1% and G9a inh inconclusive.
For Cc1cc(C)cc(NC(=O)CSc2nncn3c2cc2occc23)c1 the results were JMJD2A Tudor inh -30.0%, BAZ2B inh inconclusive, HP1b binding inh 22.6% and G9a inh -26.7%[59 µM].
COc1ccc(C(=O)N2CCc3ccccc32)cc1 was read as JMJD2A Tudor inh -11.0%, BAZ2B inh 0.5%, PLK1 PBD inh -9.6%, Sfp PPTase inh 6.9%, HP1b binding inh 31.4% and G9a inh -5.2%[59 µM].
For O=c1ccn(CCCBr)c(=O)[nH]1 the results were JMJD2A Tudor inh 4.1%, BAZ2B inh -3.6%, PLK1 PBD inh 1.8%, Sfp PPTase inh 20.1%, HP1b binding inh 39.2% and G9a inh 39.8µM*.
`Cc1ccc(NC(=O)CC2Sc3ccccc3NC2=O)c(Br)c1` (configuration not stated) gave JMJD2A Tudor inh -6.6%, BAZ2B inh 0.2%, HP1b binding inh 26.1% and G9a inh -42.6%[59 µM].
CCOc1ccccc1C1N(c2ccc(F)cc2)C(=O)C2CCCN21 (configuration not stated) was read as JMJD2A Tudor inh 7.4%, BAZ2B inh 8.3%, PLK1 PBD inh -7.7%, Sfp PPTase inh 6.2%, HP1b binding inh 27.0% and G9a inh 13.0%[12.7 µM].
O=C(NCCCn1ccnc1)C(=O)NCC1OCCCN1S(=O)(=O)c1ccccc1 (configuration not stated) was read as JMJD2A Tudor inh -9.2%, BAZ2B inh 14.1µM*, PLK1 PBD inh -10.7%, Sfp PPTase inh 12.6%, HP1b binding inh 12.1% and G9a inh 16.7%[59 µM].
